# According to PubChem BioAssay (NCATS):
# Records with an inconclusive call do not appear. Unmarked numbers belong to inactive results. Active and inactive are the calls of the source. The call rests on the fitted dose curve; in most records, active means well fitted inhibition curve with a large enough effect; inconclusive means small, poorly fitted or top-dose-only effect; inactive means flat fitted curve, though single readings scatter.
# Key:
# CRL-7250 = normal cell line; assay: Cytotoxic Profiling of Annotated Libraries Using Quantitative High-Throughput Screening (AID 1296008); settings: Five cell lines viability, CellTiter-Glo ATP luminescence, 48-72 h; max response: active compounds read low; further: nearly all actives have a fitted effect of over 60% in size
# Method in brief: (§1)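 Compounds were pin-transferred onto cells and incubated 48 or 72 hr at 37 degree Celsius, 95% humidity. CellTiter-Glo was added, plates sat 10 min at room temperature, then ATP-coupled luminescence was imaged as the viability read-out.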
# HEK293 = assay: as above; settings: Five cell lines viability, CellTiter-Glo ATP luminescence, 48-72 h; max response: active compounds read low
# Method in brief: as §1
# On the % scale 0 is the no-effect control and ±100 the full control effect; potency means the concentration at half of the fitted maximal effect.
compound,measurement,setting,value
CC(O)/C=C/C1OC(=O)CC1Nc1ccc(C(=O)O)cc1 (stereo not drawn),max response,CRL-7250,-10.3%
same,max response,HEK293,-8.85%
CC1CCC2C(C)(C)[C@@H](O)CC[C@]2(C)C12Cc1c(O)cc3c(c1O2)CN(C(CCC(=O)O)C(=O)O)C3=O (stereo partly drawn),max response,CRL-7250,-1.01%
same,max response,HEK293,-4.16%
Cc1nc(C)c(-c2ccc(C3CCC(CC(=O)O)CC3)cc2)nc1C(N)=O (stereo not drawn),max response,CRL-7250,0.3%
same,max response,HEK293,-0.422%
CCCN1CCC(c2cccc(S(C)(=O)=O)c2)CC1,max response,CRL-7250,-0.494%
same,max response,HEK293,-1.41%
CN1CCN(c2ccc(C(=O)Nc3n[nH]c4ccc(Cc5cc(F)cc(F)c5)cc34)c(NC3CCOCC3)c2)CC1,Potency,CRL-7250,20.9 µM (active)
same,Potency,HEK293,7.41 µM (active)
C[C@@H]1O[C@@H](O[C@H]2[C@H](OC(=O)[C@]34CCC(C)(C)C[C@H]3C3=CCC5[C@@]6(C)C[C@H](O)[C@H](O[C@@H]7O[C@H](CO)[C@@H](O)[C@H](O)[C@H]7O)[C@@](C)(CO)C6[C@H](O)C[C@@]5(C)[C@]3(C)C[C@H]4O)OC[C@H](O)[C@@H]2O)[C@H](O)[C@H](O)[C@H]1O[C@@H]1OC[C@@H](O)[C@H](O[C@H]2OC[C@](O)(CO)[C@H]2O)[C@H]1O (stereo partly drawn),outcome,CRL-7250,inactive
same,max response,HEK293,3.89%
CCCN1CCN(c2ccc(C(=O)NC3(C(=O)NCC#N)CCCCC3)cc2)CC1,max response,CRL-7250,-0.563%
same,max response,HEK293,-5.14%
COc1ccc2[nH]c3c(-c4cccc5ccccc45)nccc3c2c1,Potency,CRL-7250,1.16 µM (active)
same,Potency,HEK293,1.3 µM (active)
O=C(O)c1cc(I)ccc1NC(=O)[C@H](Cc1ccccc1)NCc1ccccc1,max response,CRL-7250,-2.69%
same,max response,HEK293,-1.33%
